Source: PubChem BioAssay (NCI)
Where “and” joins values, the source holds several entries; their conditions need not be identical. Identical values can stand only once. This is part of a sample that, as a whole, favours compounds with a hit. Of some 79,000 tested, about 15% had one in any assay. Calls of active or inactive are those of the source. Rule as the data show it: active = growth inhibition above about 70%; inactive = the rest.

Assays:
[1] = NCI Yeast Anticancer Drug Screen. Data for the rad50 strain (AID 155);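 also: 0% = growth of vehicle-only cultures of the same strain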; conditions: S. cerevisiae rad50 strain growth inhibition; at 50.0 µM; hits give high values
Outline: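 Inhibition values express reduced yeast growth in compound-treated cultures relative to vehicle-treated controls.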

[2] = NCI Yeast Anticancer Drug Screen. Data for the mec2-1 strain (AID 157); conditions: S. cerevisiae mec2-1 strain, hits give high values
Outline: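 Test agents were screened against the mec2-1 yeast strain, with defined DNA repair or cell cycle alteration. Growth was scored as inhibition against vehicle-only controls.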

[3] = NCI Yeast Anticancer Drug Screen. Data for the sgs1 mgt1 strain (AID 161);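 also: 0% = growth of cultures given vehicle only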; conditions: S. cerevisiae sgs1 mgt1 strain, hits give high values
Outline: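 Mutant yeast exposed to compound; growth scored against vehicle-only wells.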

[4] = NCI Yeast Anticancer Drug Screen. Data for the cln2 rad14 strain (AID 165);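 also: 0% = growth equal to vehicle treated cultures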; conditions: S. cerevisiae cln2 rad14 strain, hits give high values
Outline: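 Growth of compound-exposed yeast (cln2 rad14 genotype) measured and expressed as inhibition relative to vehicle.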

[5] = NCI Yeast Anticancer Drug Screen. Data for the mlh1 rad18 strain (AID 175); conditions: S. cerevisiae mlh1 rad18 strain growth inhibition, hits give high values
Outline: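 In this whole-cell yeast screen, a strain with altered DNA damage repair is challenged with compound, and its growth is measured against matched vehicle-treated controls.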

[6] = NCI Yeast Anticancer Drug Screen. Data for the bub3 strain (AID 167); conditions: S. cerevisiae bub3 mutant strain, hits give high values
Outline: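 Steps: expose the mutant yeast strain to compound; grow alongside vehicle-treated cultures; measure growth; express inhibition against the vehicle cultures.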

[7] = at 5.0 µM (retest, dose inferred, filed as 0.5)
[8] = at 50.0 µM (retest, dose inferred, filed as 5.0)

Measured: growth inhibition

COc1cc2c(c(OC)c1OC)-c1ccc(O)cc1C(NC(C)=O)CC2 (configuration not stated)
inactive: [1] -13.2% | [2]; at 50.0 µM -18.8% | [3]; at 50.0 µM -4.1% | [4]; at 50.0 µM 17.4% | [5]; at 50.0 µM 31.2%

NC(P(=O)(O)O)P(=O)(O)O
inactive: [1] 4.15% | [2]; at 50.0 µM -1.2% | [3]; at 50.0 µM 16.7% | [4]; at 50.0 µM 15.3% | [5]; at 50.0 µM 7.1%

COc1ccc(CCNC2CC3CCC2(C)C3(C)C)cc1OC (configuration not stated)
inactive: [1] 15.6% | [2]; at 50.0 µM 12.8% | [3]; at 50.0 µM 11.5% | [4]; at 50.0 µM -22.3% | [6]; at 50.0 µM 8.75% | [5]; at 50.0 µM 24.9%

O=C1CC2OCC=C3CN4CCC56c7ccccc7N1C5C2C3CC46 (configuration not stated) (tested in a mixture with another compound)
inactive: [1] 25% and 2.65% and 6.9% | [2]; at 50.0 µM -7.15% and 22.6% and -14.6% | [3]; at 50.0 µM -15.7% and -7.3% and -9.45% | [6]; at 50.0 µM 3.35% and 5.1% and -9.9% | [5]; at 50.0 µM 5.7% and 9.45% and 10.1%

CN(N=O)C(=O)NC1CCCCC1
inactive: [1] -18.6% | [2]; at 50.0 µM -0.25% | [4]; at 50.0 µM -4.45% | [6]; at 50.0 µM -1.95% | [5]; at 50.0 µM 13.8%

CC1=NN(c2ccccc2)C(=O)C1N=Nc1ccc([As](=O)(O)O)c(O)c1 (configuration not stated)
inactive: [1] 15.9% | [2]; at 50.0 µM -8.6% | [3]; at 50.0 µM -6.8% | [6]; at 50.0 µM -26.5% | [5]; at 50.0 µM -3.65%

CCCCCCCCCCOC(=O)CC(C)=O.CCCCCCCCCCOC(=O)CC(C)=O.[Ni+2]
inactive: [1] -37.5% | [2]; at 50.0 µM -9.3% | [3]; at 50.0 µM -26.4% | [4]; at 50.0 µM -45.1% | [6]; at 50.0 µM 2.3% | [5]; at 50.0 µM -39%

CCOP(=O)(OCC)/C(C#N)=C/c1ccccc1OC
inactive: [1] 40.5% | [2]; at 50.0 µM -1.3% | [3]; at 50.0 µM 0.15% | [6]; at 50.0 µM -14.8% | [5]; at 50.0 µM 27.6%

O=C(COc1ccc(Cl)c(Cl)c1)Nc1cccc(S(=O)(=O)F)c1
inactive: [1] 29.4% | [2]; at 50.0 µM 10.4% | [3]; at 50.0 µM -2.45% | [4]; at 50.0 µM -10.8% | [6]; at 50.0 µM 13.1% | [5]; at 50.0 µM 19.4%

CC([NH-])C(=O)O.CC([NH-])C(=O)O.[Cu+2] (configuration not stated)
inactive: [1] -0.95% | [2]; at 50.0 µM 11.3% | [3]; at 50.0 µM 15.6% | [4]; at 50.0 µM -40.1% | [5]; at 50.0 µM 19.6%

O=C1CC2OCC=C3CN4CCC56c7ccccc7N1C5C2C3CC46 (configuration not stated)
inactive: [1] 9.65% | [2]; at 50.0 µM 2.3% | [3]; at 50.0 µM 4.15% | [6]; at 50.0 µM 8.9% | [5]; at 50.0 µM -9.25%

CCOC(OCC)c1ccc(N(C)C)cc1.[C-]#[O+].[C-]#[O+].[C-]#[O+].[Cr]
inactive: [1] -8.25% | [2]; at 50.0 µM -30.2% | [3]; at 50.0 µM 37.8% | [6]; at 50.0 µM -8.3% | [5]; at 50.0 µM 4.6%

CCC(Br)C(N)=O (configuration not stated)
inactive: [1] -9.25% | [2]; at 50.0 µM 3.2% | [3]; at 50.0 µM -6.9% | [6]; at 50.0 µM -4.25% | [5]; at 50.0 µM -1%

CCC(C)Sc1ccccc1OC(=O)NC (configuration not stated)
inactive: [1] -10.4% | [2]; at 50.0 µM 7.05% | [3]; at 50.0 µM 0.5% | [6]; at 50.0 µM 9.85% | [5]; at 50.0 µM 24.1%

CN1CC=C(OP(=O)(NCc2ccccc2)N(CCCl)CCCl)CC1 (configuration not stated)
inactive: [1] -6.25% | [2]; at 50.0 µM -12.8% | [3]; at 50.0 µM 0.9% | [4]; at 50.0 µM -3.1% | [6]; at 50.0 µM -17.4% | [5]; at 50.0 µM -34%

CC(C)=NNC1=NC(CC(C)C)P(=O)(NCCCCNP2(=O)SC(NN=C(C)C)=NC2CC(C)C)S1 (configuration not stated)
inactive: [1] -5.25% | [2]; at 50.0 µM 17.5% | [3]; at 50.0 µM 11.1% | [6]; at 50.0 µM -11.3% | [5]; at 50.0 µM 6.15%

CCCCCCCCCCCCBr
inactive: [1] 10.7% | [2]; at 50.0 µM -7.4% | [3]; at 50.0 µM -5.1% | [6]; at 50.0 µM -10.3% | [5]; at 50.0 µM -1.05%

c1cc[c]([Sn]([c]2ccccc2)[c]2ccccc2)cc1.c1cc[c]([Sn]([c]2ccccc2)[c]2ccccc2)cc1
inactive: [2]; [7] 51% | [4]; [7] 9% | [6]; [7] 54%

CN(C)P(=O)(N(C)C)N(C)CO
inactive: [1] 6.35% | [2]; at 50.0 µM 6.05% | [4]; at 50.0 µM 7.35% | [6]; at 50.0 µM 18.2% | [5]; at 50.0 µM 4.6%

Nc1nc(N)c(-c2ccc(Cl)c(Cl)c2)c(COc2ccc(CNC(=O)Nc3cccc(S(=O)(=O)F)c3)cc2Cl)n1
active: [3]; at 50.0 µM 74.8%
inactive: [2]; [7] -5% | [2]; [8] 10% | [2]; at 50.0 µM 58.9% | [3]; [7] -4% | [3]; [8] 6% | [4]; [7] -6% | [4]; [8] 11% | [4]; at 50.0 µM -4.6% | [6]; [7] 0% | [6]; [8] 20% | [6]; at 50.0 µM 13.2% | [5]; [7] 2% | [5]; [8] 42% | [5]; at 50.0 µM 66.4%

N[C@H](Cc1ccc2oc3cc(=O)c4ccccc4c-3nc2c1)C(=O)O
inactive: [1] 20.8% | [2]; at 50.0 µM 33.4% | [4]; at 50.0 µM 15.1% | [6]; at 50.0 µM 35.5% | [5]; at 50.0 µM 39.2%
